Cruzain inh noDet: inhibitors of Trypanosoma cruzi cruzain without detergent; AID 1476; Potency, µM, hits mostly inhibitors; actives 2.3% (n = 200,000); P25779; purified cruzain, Z-FR-AMC fluorescence, no detergent; further: nearly all actives have a fitted effect of over 40% in size
Target sequence (P25779 123-467 limits assumed): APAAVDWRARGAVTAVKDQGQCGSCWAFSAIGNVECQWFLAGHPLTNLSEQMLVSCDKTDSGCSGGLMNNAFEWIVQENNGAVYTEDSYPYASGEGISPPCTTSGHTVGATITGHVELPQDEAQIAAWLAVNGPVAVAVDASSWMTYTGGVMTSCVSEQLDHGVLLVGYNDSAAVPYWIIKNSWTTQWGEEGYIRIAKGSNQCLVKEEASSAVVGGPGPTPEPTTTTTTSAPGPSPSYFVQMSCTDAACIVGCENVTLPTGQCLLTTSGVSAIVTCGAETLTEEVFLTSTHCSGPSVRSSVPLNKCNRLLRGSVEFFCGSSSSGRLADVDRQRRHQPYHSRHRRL
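Purified cruzain at 1.5 nM, pre-incubated 15 min with compound at room temperature in 100 mM sodium acetate pH 5.5, 5 mM DTT, 0.00005% Triton X-100. Reaction started with 2 uM Z-FR-AMC; AMC fluorescence increase over 60 s gives rate.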
Cruzain inh Det: cruzain (T. cruzi) inhibition with detergent; P25779; purified cruzain, Z-FR-AMC fluorescence, 0.01% Triton; Potency, µM, actives largely listed as inhibitors; actives 0.43% (n = 200,000); further: nearly all actives have a fitted effect of over 40% in size
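Detergent-containing run (0.01% Triton X-100) in acetate buffer pH 5.5 with 5 mM DTT: enzyme at 1.5 nM final, 15 min compound preincubation at room temperature, then 2 uM Z-FR-AMC substrate. Activity taken as 60 s fluorescence increase at 360/450 nm.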
A number is an active result; n = inactive; u = inconclusive. An excerpt weighted towards active compounds, which were near 2.5% of everything screened. The call rests on the fitted dose curve; in most records, active means well fitted curve in the direction sought with a large enough effect; inconclusive means small, poorly fitted or top-dose-only effect, or another doubt; inactive means no such curve, though single readings can be large; an effect the other way counts as inactive or inconclusive.

SMILES	Cruzain inh noDet	Cruzain inh Det
COc1ccccc1OCc1ccc(C(=O)Nc2ccc(C)c(C)c2)o1	n	n
Cc1ccc(-n2c(=O)[nH]c3cc(C(=O)NCc4ccccc4)ccc3c2=O)cc1	n	n
Cc1ccc(Cc2cnc(NC(=O)/C(C#N)=C/c3ccc(-c4ccc([N+](=O)[O-])cc4)o3)s2)cc1	2.5µM	n
CCOc1ccc(Nc2oc(/C=C/c3ccc(OC)c(OC)c3)nc2C#N)cc1	n	n
Cc1ccc(C)c(NC(=O)C(Sc2ncnc3ccccc23)c2ccccc2)c1 (centres undefined)	n	n
O=C(COc1ccccc1-c1ccccc1)N/N=C/c1ccc2ccccc2c1	20µM	n
CCOc1cc(/C=N/NC(N)=O)ccc1OC(=O)c1ccc(C)cc1	n	n
Cc1ccc(C2CC(=O)Oc3ccc(O)cc32)cc1 (centres undefined)	n	n
COc1ccc2[nH]c(=O)c(CN(Cc3cccs3)C(=S)Nc3cccc(C)c3)cc2c1	u	n
CC(=O)Nc1nc(C)c(-c2csc(Nc3cccc([N+](=O)[O-])c3)n2)s1	n	n
CC(C)CC(=O)Nc1cc([N+](=O)[O-])ccc1Cl	n	n
O=C(NCc1ccccc1)NC1COc2ccccc2C1 (centres undefined)	n	n
COc1ccc(S(=O)(=O)Nc2ccc3oc4c(c3c2)CCCC4)cc1	u	n
O=C(COC(=O)c1n[nH]c2ccccc12)Nc1ccc([N+](=O)[O-])cc1	10µM	n
COc1ccc(NC(=O)C2=C(C)Nc3nc(SCc4ccccc4C)nn3C2c2ccc(Br)cc2)cc1 (centres undefined)	n	n
O=C(NC(=S)Nc1ccccc1N1CCCC1)c1ccc(-c2cccc([N+](=O)[O-])c2)o1	5µM	n
N#CCC(=N)N1CCN(c2ccc(Cl)cc2)CC1	12.6µM	n
Cc1cc(C)n(-c2nc3ccccc3nc2Nc2cccc(C)c2C)n1	n	n
COc1cc(NC(=O)CN2C(=O)NC(C)(c3ccc4ccccc4c3)C2=O)c(C)cc1[N+](=O)[O-] (centres undefined)	20µM	n
Cc1cc2c(cc1C)CSC(c1c(O)ccc3ccccc13)SC2	u	n
CC1=CN2C(=N)/C(=C/c3ccc(C)o3)C(=O)N=C2S1	n	n
COc1ccc(C2c3c(ccc4ccccc34)Oc3ncn4nc(CO/N=C/c5ccccc5)nc4c32)cc1 (centres undefined)	3.16µM	n
Cc1cccc(CSc2nc3c([nH]c4ccccc43)c(=O)n2C)c1	n	n
Cc1ccc(C(=O)OCC(=O)Nc2sc3c(c2C#N)CCC3)cc1	20µM	n
Cc1ccc(NC(=O)CSc2ncnc3c2sc2ccccc23)cc1C	n	n
SMILES	Cruzain inh noDet	Cruzain inh Det
O=S(=O)(Nc1nc2ccccc2nc1Nc1cccc(S(=O)(=O)N2CCCCC2)c1)c1ccccc1	15.8µM	n
CC(=O)Nc1ccc(-c2cc(-c3ccccc3)nc(-c3ccccc3)n2)cc1	u	n
CCOC(=O)C1CCN(CC(=O)Nc2cc(C)c3c(=O)oc4ccccc4c3n2)CC1	n	n
O=C(CS(=O)(=O)c1nc(-c2ccc(Cl)cc2)cn1-c1ccccc1)Nc1ccc(F)cc1F	25µM	n
COc1ccc(S(=O)(=O)N2CCC(CN3C(=O)c4cccc5cccc(c45)C3=O)CC2)cc1	25µM	n
CCOc1cc(-c2ccc(N)c(OCC)c2)ccc1N	25.1µM	n
COc1ccc(C(=O)Nc2ccc(C(=O)OCC(=O)c3cccc4ccccc34)cc2)cc1	1.6µM	n
CC1=CC2=NC(=O)/C(=C\c3cccn3CCOc3ccc(C)c(C)c3)C(=N)N2O1	n	n
O=C1CC(SCc2nc3ccccc3[nH]2)C(=O)N1c1ccc(F)cc1 (centres undefined)	u	n
CCc1ccc2occ(CC(=O)Nc3c(C(=O)c4ccc(C)cc4)oc4ccccc34)c2c1	n	n
Cc1cc(C)c(NC(=O)C2c3ccccc3Oc3ccccc32)c(C)c1	12.6µM	n
CC1=CSC2=NC(=O)/C(=C\c3cccn3-c3ccc([N+](=O)[O-])cc3)C(=N)N12	u	n
CCOC(=O)c1c(C)c(-c2ccccc2)n(CC(=O)Nc2cccc(F)c2)c1C	n	n
O=C(NCc1cn2ccsc2n1)c1c(F)cccc1Cl	20µM	n
Cc1ccccc1CSc1nnc(NC(=O)C2COc3ccccc3O2)s1 (centres undefined)	u	n
Cc1cc(=O)n2nc(N3CCC(C(=O)NCCCOC(C)C)CC3)sc2n1	n	n
COc1cc2c(cc1OC)C1=NC(=O)CN1C(SCc1ccc(C)cc1)=N2	n	n
COc1ccc(NC(=O)C2=C(C)Nc3c(C(=O)Nc4ccc(C)cc4)cnn3C2c2cccc(Cl)c2)cc1 (centres undefined)	15.8µM	n
COc1ccc(/C=N/NC(N)=S)cc1OC(=O)c1cccc2ccccc12	25µM	n
COc1ccc(C(=O)Nc2cc(C)c(O)c(-c3nc4ccccc4s3)c2)cc1OC	n	n
COc1ccc(C)cc1-n1nnnc1SCC(=O)c1ccc2c(c1)OCCO2	25µM	n
O=c1cnc2cncnc2n1Cc1ccc(F)cc1	n	n
O=C(C1CCCN(S(=O)(=O)c2cccc3nsnc23)C1)N1CCN(c2ccccc2Cl)CC1 (centres undefined)	n	n
COc1ccc(-c2cc(C(=O)Oc3cccc(C)c3)c3cc(C)ccc3n2)cc1	n	n
O=C(OCc1nc2scc(-c3ccccc3)c2c(=O)[nH]1)c1cc([N+](=O)[O-])ccc1Cl	u	n
SMILES	Cruzain inh noDet	Cruzain inh Det
COc1ccc(-n2c(=O)cnc3cnc(N(C)C)nc32)cc1	n	n
COC(=O)[C@H]1O[C@@H](c2cc(OC)c(C)c(OC)c2OCc2ccccc2)[C@H](C)[C@H]2O[C@@]12C	n	n
O=C(Nc1ccc(F)cc1F)c1ccc(-n2cnnc2)cc1	n	n
CC1(C)CC(=O)c2cc(C(=O)Nc3ccc(Cl)cc3)c(=O)[nH]c2C1	n	n
COc1cccc(N(Cc2nnc3n2CCCCC3)C(=O)Nc2cccc(Cl)c2)c1	n	n
CCOc1ccccc1NC(=O)N1CCN(C)c2ncccc21	n	n
C=CCCC(=O)Nc1nc(C)c(-c2csc(Nc3cc(Cl)ccc3OC)n2)s1	16µM	n
CC(C)CNC(=O)c1cc(-c2ccc(Cl)c(Cl)c2)on1	13µM	n
CCc1cc(C(=O)N=Nc2c(O)[nH]c3ccc([N+](=O)[O-])cc23)c2ccccc2n1	n	n
Cc1cccc(NS(=O)(=O)c2ccc(NC(=O)N3CCCC3)cc2)c1	n	n
CCOc1ccc(NC(=S)/C(=C(\[O-])c2ccc(C)c([N+](=O)[O-])c2)[n+]2ccccc2)cc1	25.1µM	n
COC(=O)Nc1nnc(/C=C/c2ccc(OC)cc2)s1	n	n
Cc1ccc(-c2cn(-c3cccc(Cl)c3)c(S(=O)(=O)CC(=O)Nc3ccccc3F)n2)cc1	16µM	n
O=C(O)CCc1ccc(-c2ccccc2)n1-c1cccc(Br)c1	n	n
COc1cccc2c3c(c(C)nc12)CC(CO)O3 (centres undefined)	n	n
CCOc1ccc(OCC(=O)Nc2c(C(=O)Nc3ccc(C)cc3)oc3ccccc23)cc1	n	n
COc1ccc(-n2cc(C(=O)NCCc3ccc(C)cc3)c3ccccc3c2=O)cc1	25.1µM	n
COc1ccc(-c2cc(=O)oc3cc4occ(C)c4cc23)cc1	n	n
CCOc1ccc(C(c2c(O)cc(C)n(CCOC)c2=O)N2CCN(c3ccccc3)CC2)cc1 (centres undefined)	u	n

Screening results from PubChem.
